Potency data for 44 molecules are collected here from PubChem BioAssay (NCATS).

The target of assay [1] is Aldehyde dehydrogenase, mitochondrial (Homo sapiens) (UniProt P05091). Kind of assay: qHTS for Inhibitors of the Aldehyde Dehydrogenase Family (ALDH2) Primary screen (AID 2061308). Further: nearly all actives have a fitted effect of over 55% in size.
Assay [2] concerns the target Retinaldehyde dehydrogenase 3 (Homo sapiens) (UniProt P47895). Kind of assay: qHTS for Inhibitors of the Aldehyde Dehydrogenase Family (ALDH1A3) Primary screen (AID 2061315). (In general: Quantitative high-throughput screening tests each substance at several concentrations.)

Inconclusive results are not listed. Where a call stands in place of a potency, no number is given. Active and inactive are the calls of the source. The call rests on the fitted dose curve; in most records, active means well fitted curve in the direction sought with a large enough effect; inconclusive means small, poorly fitted or top-dose-only effect, or another doubt; inactive means no such curve, though single readings can be large; an effect the other way counts as inactive or inconclusive.

Regarding `CC(C)(C)c1cccc(-n2cnc3cc(C(=O)N4CCCCC4)ccc32)c1`, the Potency entry in assay [1] and in assay [2] was “inactive” in each case.
Take `c1ccc(CNCc2nnc(-c3cc4ccccc4[nH]3)o2)cc1`: the Potency entry in assay [1] and in assay [2] was “inactive” each time.
As to `COc1ccnc(NC(=S)N2CCN(c3cc(C(F)(F)F)cc(C(F)(F)F)c3)CC2)c1`, the Potency entry in assay [1] and in assay [2] was “inactive” throughout.
For the molecule `Cc1cc(C)nc(NC(=S)N2CCN(c3ccncc3)CC2)c1`, the Potency result in assay [1] and in assay [2] was “inactive” in each case.
For `CC(C)(C)n1cnc2cc(C(=O)N3CCCCC3)ccc21`, the Potency entry in assay [1] and in assay [2] was “inactive” throughout.
Take `Cc1ccc(S(=O)(=O)Nc2cnccc2C(=O)Nc2ccc3ccccc3c2)cc1`: the Potency result in assay [1] and in assay [2] was “inactive” each time.
For the molecule `Cc1noc(C)c1-c1ccc2ncnc(NCc3ccccc3F)c2c1`, the Potency result in assay [1] and in assay [2] was “inactive” each time.
`Cc1ccc(S(=O)(=O)Nc2ccccc2C(=O)Nc2ccc(-c3ccccc3)cc2)cc1`: the Potency entry in assay [1] and in assay [2] was “inactive” throughout.
`O=C(Nc1nnc(COc2ccc(Cl)cc2)s1)c1cccs1`: the Potency result in assay [1] and in assay [2] was “inactive” each time.
`NC(N)=NCCC[C@H](NC(=O)CNC(=O)c1ccccc1)C(=O)Nc1cc(C(F)(F)F)ccc1Cl`: the Potency entry in assay [1] and in assay [2] was “inactive” each time.
Take `Cc1cc(C)n2ncc(C(=O)Nc3ccc(C#N)cc3)c2n1`: the Potency result in assay [1] and in assay [2] was “inactive” in each case.
Regarding `COc1cc(O)c(C(CC(=O)N2CCC(c3ccccc3)CC2)c2ccc3c(c2)OCO3)c(OC)c1` (stereo not drawn), the Potency entry in assay [1] and in assay [2] was “inactive” in each case.
Turning to `Cc1ccc2oc(NC3=NC4(CCCC4)C4=C(CCCC4=O)N3)nc2c1`, the Potency result in assay [1] and in assay [2] was “inactive” in each case.
In the case of `O=C(Nc1ccc(Cl)cc1)Nc1nnc(-c2ccncc2)s1`, the Potency result in assay [1] and in assay [2] was “inactive” in each case.
For the molecule `COCCNc1nc(C)nc2c1nc(-c1ccccc1)n2CCN(C)C`, the Potency entry in assay [1] and in assay [2] was “inactive” in each case.
Turning to `O=S(=O)(c1ccc2c(c1)OCCO2)N1CCN(S(=O)(=O)c2cccc(Cl)c2F)CC1`, the Potency entry in assay [1] and in assay [2] was “inactive” in each case.
For the molecule `CNC1CCC(N(Cc2ccc(OC)c(-c3ccc(C#N)cc3)c2)C(=O)c2sc3ccccc3c2Cl)CC1` (stereo not drawn), the Potency result in assay [1] and in assay [2] was “inactive” throughout.
In the case of `COc1cc(-c2no[n+]([O-])c2C#N)cc(OC)c1OC`, the Potency entry in assay [1] and in assay [2] was “inactive” each time.
As to `C=CCc1cccc(CNc2ccc(S(=O)(=O)Nc3nccs3)cc2)c1O`, the Potency result in assay [1] and in assay [2] was “inactive” each time.
With `O=C(O)c1ccc2c(c1)C(=O)N([C@H](Cc1c3ccccc3cc3ccccc13)C(=O)O)C2=O`, the Potency entry in assay [1] and in assay [2] was “inactive” throughout.
As for `O=C(Nc1cccc2c1cnn2-c1ccc(F)cc1)c1ccccn1`, the Potency entry in assay [1] and in assay [2] was “inactive” in each case.
Turning to `Cc1cc(C)n2ncc(C(=O)NC(C)C)c2n1`, the Potency entry in assay [1] and in assay [2] was “inactive” throughout.
Regarding `c1nc(NCc2ccc3c(c2)OCO3)c2cc(-c3ccc4c(c3)OCCO4)ccc2n1`, the Potency result in assay [1] and in assay [2] was “inactive” in each case.
With `CCCn1c(-c2ccc(F)cc2)nc2c(NCCCN(CCO)CCO)nc(C)nc21`, the Potency result in assay [1] and in assay [2] was “inactive” each time.
For `COc1ccc(C(=O)Nc2nc(-c3ccccc3)cs2)c(NS(=O)(=O)c2ccc(C)cc2)c1`, the Potency result in assay [1] and in assay [2] was “inactive” each time.
Take `CCCCc1ccc(C(=O)Nc2ccc(S(=O)(=O)Nc3nccs3)cc2)cc1`: the Potency entry in assay [1] and in assay [2] was “inactive” in each case.
For `Cn1c2cc(C#N)sc2c2cnn(Cc3ccccc3F)c(=O)c21`, the Potency result in assay [1] and in assay [2] was “inactive” each time.
Take `COc1ccc(-c2ccc3nnc(-c4ccccc4OC)n3n2)cc1OC`: the Potency result in assay [1] and in assay [2] was “inactive” each time.
As to `CC(C)Cc1ccc(-c2ccc(=O)n(CC(=O)NCCc3ccccc3)n2)cc1`, the Potency result in assay [1] and in assay [2] was “inactive” in each case.
Take `CCN(CC)CCn1c(-c2ccccc2)nc2c(NCCO)nc(C)nc21`: the Potency result in assay [1] and in assay [2] was “inactive” each time.
For the molecule `O=C(c1ccccc1O)N(Cc1cccs1)Cc1cccs1`, the Potency result in assay [1] and in assay [2] was “inactive” each time.
Regarding `Cc1cccc(CNc2ncnc3ccc(-c4ccc5c(ccn5C)c4)cc23)c1`, the Potency entry in assay [1] and in assay [2] was “inactive” each time.
Regarding `Fc1cccc(CNc2ncnc3ccc(-c4ccc5c(c4)OCO5)cc23)c1`, the Potency entry in assay [1] and in assay [2] was “inactive” each time.
`O=C(NCCc1nc2ccccc2n1CCOc1ccccc1F)C1CCCCC1`: the Potency entry in assay [1] and in assay [2] was “inactive” in each case.
Take `Cc1cccc(C(=O)NCC(=O)OC(C(=O)Nc2cc(C(F)(F)F)ccc2Cl)c2ccccc2)c1` (stereo not drawn): the Potency entry in assay [1] and in assay [2] was “inactive” in each case.
As to `Fc1cc(Nc2nc(-c3ccncc3)nc3ccccc23)ccc1-c1cccc(OC(F)(F)F)c1`, the Potency entry in assay [1] and in assay [2] was “inactive” in each case.
Regarding `Cn1nnnc1Sc1ncnc2scc(-c3ccc4c(c3)OCO4)c12`, the Potency result in assay [1] and in assay [2] was “inactive” in each case.
As to `Cc1ccc(NS(=O)(=O)c2cc3c(cc2NCC(C)(C)O)NC(=O)CC3)cc1C`, the Potency entry in assay [1] and in assay [2] was “inactive” throughout.
In the case of `O=C1Nc2cccc(Cl)c2/C1=C\c1cc(Cl)c(O)c(Cl)c1`, the Potency entry in assay [1] and in assay [2] was “inactive” each time.
With `CC(=O)NC(c1ccco1)c1cc(Br)c2cccnc2c1O` (stereo not drawn), the Potency result in assay [1] and in assay [2] was “inactive” throughout.
Turning to `Cc1cnc(-c2ccccc2C(C)C)nc1NC(C)c1ccc(-c2cccnc2)cc1` (stereo not drawn), the Potency entry in assay [1] and in assay [2] was “inactive” throughout.
In the case of `CNc1oc(-c2cccc3ncccc23)nc1C#N`, the Potency entry in assay [1] and in assay [2] was “inactive” each time.
For `Cc1ccc(OCCn2c(CCNC(=O)/C=C/c3ccccc3Br)nc3ccccc32)cc1`, the Potency entry in assay [1] and in assay [2] was “inactive” each time.
Consider `CCn1c2ccccc2c2cc(Nc3ccnc(NCCCN4CCOCC4)n3)ccc21`, for which the Potency result in assay [1] and in assay [2] was “inactive” throughout.
